PubChem BioAssay (EPA / NIEHS)
Results filed as inconclusive are left out. The source made the active and inactive calls. The calls were made as follows: active = hit-call score of the fitted dose curve at least 0.9, where 1 is the maximum; inconclusive = response in the unintended direction; inactive = score below 0.9.

Target: human Sirtuin 2 (SIRT2), SIRT2 (gene 22933) (UniProt Q8IXJ6)
Test: NVS_ENZ_hSIRT2: NovaScreen (NVS) Enzymatic Assay for human Sirtuin 2 (SIRT2) (AID 2283217)
Summary of the method: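 Cell-free recombinant human SIRT2, fluorescent substrate with product separated by electrophoretic mobility shift, 1 hr. Screened in duplicate at 25 uM; hits rerun singly in concentration-response up to 50 uM, relative to DMSO.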

Sequence of human Sirtuin 2 (SIRT2), SIRT2 (gene 22933) (Q8IXJ6 whole entry, looked up): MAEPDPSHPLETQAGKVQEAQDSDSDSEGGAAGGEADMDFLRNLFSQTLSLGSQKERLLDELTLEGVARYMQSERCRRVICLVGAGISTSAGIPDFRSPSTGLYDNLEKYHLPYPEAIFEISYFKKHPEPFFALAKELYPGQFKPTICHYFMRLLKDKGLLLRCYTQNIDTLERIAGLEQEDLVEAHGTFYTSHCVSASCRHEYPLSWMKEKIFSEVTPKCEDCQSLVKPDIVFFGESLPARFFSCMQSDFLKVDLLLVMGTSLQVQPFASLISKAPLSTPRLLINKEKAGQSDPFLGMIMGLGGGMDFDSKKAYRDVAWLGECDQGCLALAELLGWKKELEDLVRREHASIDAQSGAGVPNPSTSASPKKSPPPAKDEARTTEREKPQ

| SMILES | outcome |
| --- | --- |
| C=CCOC(=O)c1ccccc1C(=O)OCC=C | inactive |
| Cc1nc(-c2ccc3c(c2)CCN(CCC2CCC(NC(=O)/C=C/c4ccc(F)cc4)CC2)CC3)no1 (stereo not given) | inactive |
| CC(C)c1ccc(C(=O)N=C(N)N)cc1S(C)(=O)=O | inactive |

Target: human Sirtuin 1 (SIRT1), SIRT1 (gene 23411) (UniProt Q96EB6)
Test: NVS_ENZ_hSIRT1: NovaScreen (NVS) Enzymatic Assay for human Sirtuin 1 (SIRT1) (AID 2283219)
Summary of the method: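 Cell-free recombinant SIRT1 with a fluorescent substrate; substrate and product separated by electrophoretic mobility shift and read by fluorescence intensity, 1 h after dosing. Primary screen at 25 uM in duplicate; hits re-run in concentration-response up to 50 uM, relative to DMSO.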

Sequence of human Sirtuin 1 (SIRT1), SIRT1 (gene 23411) (Q96EB6 whole entry, looked up): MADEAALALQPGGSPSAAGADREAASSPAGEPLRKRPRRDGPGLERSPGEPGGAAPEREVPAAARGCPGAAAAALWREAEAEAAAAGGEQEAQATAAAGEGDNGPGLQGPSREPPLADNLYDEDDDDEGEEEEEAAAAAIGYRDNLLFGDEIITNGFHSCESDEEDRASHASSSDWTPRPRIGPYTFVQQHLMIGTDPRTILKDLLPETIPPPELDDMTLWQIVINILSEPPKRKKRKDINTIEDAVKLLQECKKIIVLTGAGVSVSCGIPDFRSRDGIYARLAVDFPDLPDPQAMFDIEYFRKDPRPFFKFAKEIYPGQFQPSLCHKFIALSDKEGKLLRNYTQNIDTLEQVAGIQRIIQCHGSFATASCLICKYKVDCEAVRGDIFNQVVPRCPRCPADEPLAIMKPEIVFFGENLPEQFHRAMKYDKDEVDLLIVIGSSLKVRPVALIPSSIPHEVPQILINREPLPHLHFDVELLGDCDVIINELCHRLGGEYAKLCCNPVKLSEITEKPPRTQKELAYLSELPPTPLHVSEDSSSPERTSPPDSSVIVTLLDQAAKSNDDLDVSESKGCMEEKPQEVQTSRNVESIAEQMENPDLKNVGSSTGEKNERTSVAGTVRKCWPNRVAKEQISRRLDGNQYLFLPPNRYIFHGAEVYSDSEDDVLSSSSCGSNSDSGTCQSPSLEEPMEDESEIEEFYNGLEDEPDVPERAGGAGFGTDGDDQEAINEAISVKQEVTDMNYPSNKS

| SMILES | outcome | AC50 |
| --- | --- | --- |
| NCC1(Cc2noc(=O)[nH]2)CCCCC1 | inactive |  |
| Cc1cccc(Nc2cc(Cl)nc(SCC(=O)O)n2)c1C | inactive |  |
| c1cc(-c2ccncc2)ccn1 | inactive |  |
| Cc1c(C(=O)O)c(O)cc2c1C(=O)c1c(O)c([C@@H]3O[C@H](CO)[C@@H](O)[C@H](O)[C@H]3O)c(O)c(O)c1C2=O | inactive |  |
| Cc1cc(NC(=O)C(=O)O)cc(C)c1Oc1ccc(O)c2c1CCC2 |  | 25 µM (active) |
| Cc1ccc(C(C)C)c(O)c1 | inactive |  |
| O=C(OCCCCCOC(=O)c1ccccc1)c1ccccc1 | inactive |  |
| CC1=C(/C=C/C(C)=C/C=C/C(C)=C/CO)C(C)(C)CCC1 | inactive |  |
| CC(=O)C(C)=CC1C(C)=CCCC1(C)C (stereo not given) | inactive |  |
| NCCO | inactive |  |
| Cc1cccc([N+](=O)[O-])c1C | inactive |  |
| Cc1nc(-c2ccc3c(c2)CCN(CCC2CCC(NC(=O)/C=C/c4ccc(F)cc4)CC2)CC3)no1 (stereo not given) | inactive |  |
| CCCCCCCC=O | inactive |  |

Target: human Sirtuin 3 (SIRT3), SIRT3 (gene 23410) (UniProt Q9NTG7)
Test: NVS_ENZ_hSIRT3: NovaScreen (NVS) Enzymatic Assay for human Sirtuin 3 (SIRT3) (AID 2283222)
Summary of the method: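 Cell-free enzyme assay with recombinant protein and fluorescent substrate, product separated by electrophoretic mobility shift; read 1 hour after dosing. Screened in duplicate at 25 uM, then singleton concentration-response up to 50 uM; loss of signal versus DMSO.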

Sequence of human Sirtuin 3 (SIRT3), SIRT3 (gene 23410) (Q9NTG7 whole entry, looked up): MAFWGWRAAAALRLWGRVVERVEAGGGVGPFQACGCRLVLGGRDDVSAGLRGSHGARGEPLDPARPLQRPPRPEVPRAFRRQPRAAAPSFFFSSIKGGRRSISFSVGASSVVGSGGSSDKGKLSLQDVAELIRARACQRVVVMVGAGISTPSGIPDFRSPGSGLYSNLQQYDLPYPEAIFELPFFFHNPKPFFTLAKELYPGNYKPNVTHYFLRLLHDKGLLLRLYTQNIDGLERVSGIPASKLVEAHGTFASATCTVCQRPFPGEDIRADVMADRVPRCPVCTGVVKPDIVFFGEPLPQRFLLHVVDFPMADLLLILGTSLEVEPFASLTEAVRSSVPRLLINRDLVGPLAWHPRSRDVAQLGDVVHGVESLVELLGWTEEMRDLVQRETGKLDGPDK

| SMILES | AC50 | outcome |
| --- | --- | --- |
| COc1cc(-c2nc(NC(=O)c3cc4cc(C)cc(C)c4n3CC(=O)O)sc2CCC2CCCCC2)c(OC)cc1Cl | 30.3 µM (active) |  |
| Cc1cccc(Nc2cc(Cl)nc(SCC(=O)O)n2)c1C |  | inactive |
| CC1(C)CC(N=C=O)CC(C)(CN=C=O)C1 (stereo not given) |  | inactive |
| Cc1nc(-c2ccc3c(c2)CCN(CCC2CCC(NC(=O)/C=C/c4ccc(F)cc4)CC2)CC3)no1 (stereo not given) |  | inactive |
| CC(C)c1ccc(C(=O)N=C(N)N)cc1S(C)(=O)=O |  | inactive |

Target: human SRC Proto-Oncogene, Non-receptor Tyrosine Kinase (SRC), SRC (gene 6714) (UniProt P12931)
Test: NVS_ENZ_hSRC: NovaScreen (NVS) Enzymatic Assay for human SRC Proto-Oncogene, Non-receptor Tyrosine Kinase (SRC) (AID 2283223)
Summary of the method: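 Cell-free kinase activity assay with fluorescent substrate, product separated by electrophoretic mobility shift, read 1 h after dosing. Duplicate single point at 25 uM, then concentration-response up to 50 uM; loss of signal versus DMSO.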

Sequence of human SRC Proto-Oncogene, Non-receptor Tyrosine Kinase (SRC), SRC (gene 6714) (P12931 whole entry, looked up): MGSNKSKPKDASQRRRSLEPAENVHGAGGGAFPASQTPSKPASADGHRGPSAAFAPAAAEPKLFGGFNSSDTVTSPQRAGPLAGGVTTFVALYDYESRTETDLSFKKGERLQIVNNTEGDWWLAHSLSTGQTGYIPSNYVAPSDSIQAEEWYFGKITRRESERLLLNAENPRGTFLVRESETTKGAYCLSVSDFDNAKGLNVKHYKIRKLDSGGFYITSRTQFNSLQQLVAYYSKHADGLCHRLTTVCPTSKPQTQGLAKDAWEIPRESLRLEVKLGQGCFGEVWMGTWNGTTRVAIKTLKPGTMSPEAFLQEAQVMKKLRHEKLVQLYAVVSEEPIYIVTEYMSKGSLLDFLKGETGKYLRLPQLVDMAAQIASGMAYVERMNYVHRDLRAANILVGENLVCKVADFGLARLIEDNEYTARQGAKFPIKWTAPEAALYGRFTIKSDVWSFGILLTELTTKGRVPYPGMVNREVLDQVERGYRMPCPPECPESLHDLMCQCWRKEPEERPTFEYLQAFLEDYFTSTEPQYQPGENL

| SMILES | outcome |
| --- | --- |
| CC1(C)NC(=O)NC1=O | inactive |
| Cc1oc(-c2ccccc2)nc1CCOc1cccc2c1ccn2CCC(=O)O | inactive |
| CCCc1cc(=O)[nH]c(=S)[nH]1 | inactive |
| O=C(OCCCCCOC(=O)c1ccccc1)c1ccccc1 | inactive |
| NCCO | inactive |

Target: human Vascular Endothelial Growth Factor Receptor 1 (VEGFR1), FLT1 (gene 2321) (UniProt P17948)
Test: NVS_ENZ_hVEGFR1: NovaScreen (NVS) Enzymatic Assay for human Vascular Endothelial Growth Factor Receptor 1 (VEGFR1) (AID 2283226)
Summary of the method: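 Cell-free assay of recombinant human VEGFR1 kinase with substrate, measured 1 h after dosing; fluorescence with electrophoretic mobility-shift separation of substrate and product, referenced to DMSO; primary screen at 25 uM in duplicate, actives then run in concentration series.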

Sequence of human Vascular Endothelial Growth Factor Receptor 1 (VEGFR1), FLT1 (gene 2321) (P17948 whole entry, looked up): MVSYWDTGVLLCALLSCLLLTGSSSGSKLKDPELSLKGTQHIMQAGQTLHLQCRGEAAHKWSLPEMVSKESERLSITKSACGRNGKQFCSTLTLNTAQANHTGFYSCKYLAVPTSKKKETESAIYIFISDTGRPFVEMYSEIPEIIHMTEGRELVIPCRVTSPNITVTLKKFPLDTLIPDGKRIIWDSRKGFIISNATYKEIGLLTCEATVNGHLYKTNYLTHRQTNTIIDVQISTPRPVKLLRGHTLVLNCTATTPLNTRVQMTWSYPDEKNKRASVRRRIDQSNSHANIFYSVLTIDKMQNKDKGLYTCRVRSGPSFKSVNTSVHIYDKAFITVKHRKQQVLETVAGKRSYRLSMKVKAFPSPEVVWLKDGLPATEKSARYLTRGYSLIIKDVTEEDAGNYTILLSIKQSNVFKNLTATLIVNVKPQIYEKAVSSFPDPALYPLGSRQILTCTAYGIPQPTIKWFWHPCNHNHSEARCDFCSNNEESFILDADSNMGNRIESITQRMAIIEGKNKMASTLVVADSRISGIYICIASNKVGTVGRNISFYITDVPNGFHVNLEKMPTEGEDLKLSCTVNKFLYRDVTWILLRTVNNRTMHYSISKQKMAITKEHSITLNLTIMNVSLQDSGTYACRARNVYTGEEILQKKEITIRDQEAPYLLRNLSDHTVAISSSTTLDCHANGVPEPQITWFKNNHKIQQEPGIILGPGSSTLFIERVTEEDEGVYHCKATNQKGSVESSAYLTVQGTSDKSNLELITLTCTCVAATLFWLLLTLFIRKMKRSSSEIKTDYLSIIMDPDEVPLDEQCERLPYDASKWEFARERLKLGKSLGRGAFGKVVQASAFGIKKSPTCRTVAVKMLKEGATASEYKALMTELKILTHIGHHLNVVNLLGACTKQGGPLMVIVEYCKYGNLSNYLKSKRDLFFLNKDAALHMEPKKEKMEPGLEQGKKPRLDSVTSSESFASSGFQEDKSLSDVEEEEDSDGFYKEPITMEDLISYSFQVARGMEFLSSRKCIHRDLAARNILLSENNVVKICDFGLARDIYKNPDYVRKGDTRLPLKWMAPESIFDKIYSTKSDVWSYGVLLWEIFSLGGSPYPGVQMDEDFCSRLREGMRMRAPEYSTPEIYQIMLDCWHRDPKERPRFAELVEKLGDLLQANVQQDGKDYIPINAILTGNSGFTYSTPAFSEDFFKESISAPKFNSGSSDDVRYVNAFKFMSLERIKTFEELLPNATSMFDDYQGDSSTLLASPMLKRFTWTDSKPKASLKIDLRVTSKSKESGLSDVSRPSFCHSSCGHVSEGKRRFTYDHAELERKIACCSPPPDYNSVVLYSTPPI

| SMILES | outcome |
| --- | --- |
| Cc1oc(-c2ccccc2)nc1CCOc1cccc2c1ccn2CCC(=O)O | inactive |
| FC(F)(F)C(F)(F)C(F)(F)C(F)(F)C(F)(F)C(F)(F)CCI | inactive |
| CC1=C(/C=C/C(C)=C/C=C/C(C)=C/CO)C(C)(C)CCC1 | inactive |
| NCCO | inactive |
